# Screens: PubChem BioAssay, National Center for Advancing Translational Sciences (NCATS)
# SMN2 splice enh = enhancers of SMN2 splice variant expression | HEK293 SMN2-luciferase splicing reporter, luminescence, 30-36 h | Potency, µM (titrated, usually from 46.1 µM), for inactives: at the highest dose activity change, positive = activation, most hits filed as activators | hit rate 2.8% among 210,000 | AID 1458; also: % of control where 0% means no effect; nearly all actives have a fitted effect of over 55% in size
#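 HEK293 cells carry an SMN2 […]–luciferase reporter in which exon 7 inclusion puts luciferase in frame. Cells were plated 10-12 h before compound addition, then incubated 30-36 h at 37C. ONE-Glo luminescence was read; sodium butyrate at 4.5 mM final served as control.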
# NPC1 promoter act = NPC1 promoter activation; AID 485313; hit rate 2.4% among 320,000; Potency, µM (series often up to 9.22 µM), inactives show top-dose activation, hits mostly activators; Huh7 NPC1 promoter luciferase reporter, 24 h; also: % of control where 0% means no effect; nearly all actives have a fitted effect of over 60% in size
#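 Readout is luciferase luminescence, reflecting NPC1 promoter activation in stably transfected Huh7 cells after 24 h compound exposure at 37 °C in reduced-serum medium with 10% FBS.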
# FLuc counter = inhibits or activates purified firefly luciferase, miR-21 counter-screen. purified FLuc, Km substrates, luminescence inhibition. Potency, µM (doses to about 57.5 µM), inactives show top-dose activity change, negative = inhibition, actives largely listed as inhibitors. hit rate 6.9% among 360,000. AID 588342;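 also: plate controls were vehicle for no effect and reference inhibitor for full effect; nearly all actives have a fitted effect of over 55% in size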
# Target sequence (P08659 whole entry, looked up): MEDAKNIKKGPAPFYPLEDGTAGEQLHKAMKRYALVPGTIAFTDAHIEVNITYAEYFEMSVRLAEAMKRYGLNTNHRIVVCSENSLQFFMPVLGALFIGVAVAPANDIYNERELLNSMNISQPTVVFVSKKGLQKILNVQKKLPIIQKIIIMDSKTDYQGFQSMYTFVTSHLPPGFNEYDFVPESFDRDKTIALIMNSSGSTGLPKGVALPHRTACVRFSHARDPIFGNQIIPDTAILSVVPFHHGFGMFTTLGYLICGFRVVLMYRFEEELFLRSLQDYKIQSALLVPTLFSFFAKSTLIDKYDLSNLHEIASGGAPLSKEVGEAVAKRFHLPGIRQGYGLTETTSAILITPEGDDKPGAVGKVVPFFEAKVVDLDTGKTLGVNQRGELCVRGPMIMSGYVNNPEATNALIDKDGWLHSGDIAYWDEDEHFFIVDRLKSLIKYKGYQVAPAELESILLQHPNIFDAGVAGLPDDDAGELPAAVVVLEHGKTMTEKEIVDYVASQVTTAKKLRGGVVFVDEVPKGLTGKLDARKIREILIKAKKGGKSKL
#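 Purified P. pyralis luciferase (10nM final) with 10uM D-luciferin and 10uM ATP (Km levels) in 50mM Tris acetate pH 7.5, 10mM Mg acetate, 0.01% Tween-20, 0.05% BSA; qHTS 6-point titration, ~60 µM downward; luminescence read.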
# Rab9 prom act = activators of Rab9 promoter; Huh7 Rab9 promoter-luciferase reporter, luminescence, 24 h; AID 485297; hit rate 2.8% among 320,000; Potency, µM (titrated, usually from 9.22 µM), for the others: at the top dose activation, negative = inhibition, most hits filed as activators; also: % of control where 0% means no effect; nearly all actives have a fitted effect of over 60% in size
#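 Cell-based reporter: Huh7 stable for Rab9 promoter-driven luciferase, plated in reduced-serum medium with 10% FBS at 1500 cells/well, compound-treated 24 h at 37 °C, luminescence read after 10 min reagent.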
# Luc counter = Kinase-Glo luciferase inhibition (counter-screen); Q27757; Kinase-Glo luciferase, ATP luminescence, 8 min; hit rate 0.28% among 200,000; Potency, µM (doses to about 38.3 µM), for the others: at the top dose activity change, negative = inhibition, usual class: inhibitors; also: % is scaled to controls: 0 for no effect and ±100 for the full control effect; nearly all actives have a fitted effect of over 60% in size
#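 Substrate mix (final 50 mM imidazole pH 7.2, 50 mM KCl, 7 mM MgCl2, 10 uM ATP, 0.01% Tween 20, 0.05% BSA) plus pin-tool compound, then Kinase-Glo detection mix; 8 min ambient, luminescence read.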
# ELG1 genotox = inducers of genotoxicity in HEK293T ELG1-luciferase cells | HEK293T ELG1-luciferase reporter, luminescence, 16 h | Potency, µM (doses to about 46 µM), inactives show at the top dose activity change, positive = activation, actives largely listed as activators | hit rate 1.3% among 330,000 | AID 504466; also: % of control where 0% means no effect; nearly all actives have a fitted effect of over 60% in size
#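 Luminescence read-out: rising ELG1-luciferase signal, reflecting elevated ELG1 protein under genetic stress, flags genotoxic compounds. Cells were treated for 16 hr at 37 °C before ONE-Glo detection.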
# * = called active by the depositor; u = inconclusive; x = no result given; [ ] = dose if it differs, or a comment. A selection: hits, their analogues and other compounds. The true share with any hit is near 7.3%. Calls follow the shape of the dose curve; as a rule, active = well fitted curve in the direction sought with a large enough effect; inconclusive = small, poorly fitted or top-dose-only effect, or another doubt; inactive = no such curve, though single readings can be large; an effect the other way counts as inactive or inconclusive. Potency is read from the fitted curve at half-maximal effect.
SMILES,SMN2 splice enh,NPC1 promoter act,FLuc counter,Rab9 prom act,Luc counter,ELG1 genotox
O=C(c1cccc(-c2nnc(-c3ccccc3)o2)c1)N1CCCCC1,14µM*,u,17µM*,u,-5%,u
COc1ccc(NC(=O)/C=C/c2cccc(Br)c2)cn1,x,u,13µM*,u,x,-12%
COc1ccc2nc(SCC(N)=O)[nH]c2c1,18%,1%,-6%,-4%,2%,1%
O=C(NCc1ccccc1)Nc1cccn(Cc2ccccc2Cl)c1=O,-39%,-14%,8.5µM*,-18%,0%,7%
COc1cccc(NC(=O)CCc2c(C)nc3c4cccnc4nn3c2C)c1,-32%,x,4%,x,x,x
S=C(NCCCN1CCOCC1)N1CCN(c2nc(-c3ccccc3)cs2)CC1,x,-8%,-15%,-18%,3%,-9%
CCOC(=O)c1c(C)[nH]c(C(=O)CSc2nc(C)cc(C)n2)c1C,-46%,-5%,0%,2%,-3%,-1%
CCC(=O)Oc1ccc(-c2nc(-c3cccnc3)no2)cc1,u,4µM*,3.4µM*,4.5µM*,u,u
Cc1nn(-c2ccc(N3CCCCC3)nn2)c(C)c1CCC(=O)Nc1ccccc1F,x,u,19µM*,u,x,0%
Cc1ccc(C(=O)CSc2ccc(-c3ccncc3)nn2)cc1,-10%,-13%,-3%,-10%,-3%,-7%
COC(=O)c1cccc(NC(=O)c2ccc3c(c2)C(=O)N(CC2CCCO2)C3=O)c1 (configuration not stated),13%,3%,24µM*,0%,-6%,0%
O=C(O/N=C1/CCCc2occc21)c1ccccc1,-7%,-5%,2.1µM*,0%,u,2%
CCOc1ccc(CCNC(=O)CCCc2nnc3n(CCCOC)c(=O)c4sccc4n23)cc1,x,x,4%,x,x,x
COC(=O)c1sc(NC(=S)NC(=O)c2ccccc2Cl)nc1C,24%,u,6.7µM*,u,-1%,u
CCCCCCCc1cc2c(cn1)=C(OC)C(C)(OC(C)=O)C(=O)C=2Cl (configuration not stated),5%,x,x,x,-1%,x
Nc1nnc(SCC(=O)Nc2nnc(-c3ccccc3)o2)s1,x,1%,u,-2%,x,0%
CC(=O)c1ccc(NC(=O)CN2C(=O)c3cccnc3Sc3ccccc32)cc1,x,x,-5%,x,x,x
COc1ccc2oc(C(=O)NCCc3ccccc3)c(C)c2c1,x,0.45µM*,u,u,x,u
CCOc1ccc(NC(=O)NCc2cccn2C)cc1,x,u,u,20%,x,u
CCC(=O)c1ccc(N2CCN(C(=O)c3ccccc3F)CC2)c(F)c1,-23%,8%,-10%,-4%,1%,-14%
Cc1c(C(=O)Nc2ccccn2)sc2nc3n(c(=O)c12)CCC3,x,1.3µM*,9.5µM*,0.89µM*,x,u
COc1cc(/C=C2\C(=O)N(c3ccc(NC(C)=O)cc3)N=C2c2ccccc2)ccc1O,5%,-1%,17µM*,-6%,-12%,6%
COCCn1c(CNC(=O)c2cc([N+](=O)[O-])ccc2Cl)nc2cccnc21,x,x,1%,x,x,x
COc1ccccc1Nc1nnc(SCC(=O)NC2CCCC2)s1,x,-1%,-17%,-5%,x,-3%
COc1ccc(/C=N/Nc2ncccc2[N+](=O)[O-])c(OC)c1,11µM*,u,1.1µM*,3.5µM*,11µM*,2.6µM*
SMILES,SMN2 splice enh,NPC1 promoter act,FLuc counter,Rab9 prom act,Luc counter,ELG1 genotox
O=C(O)Cc1sc(Nc2ccccc2)nc1-c1ccc(Cl)cc1,11%,-13%,u,-1%,1%,u
CCN(C(=O)c1cc2cc3ccc(OC)cc3nc2o1)c1cccc(C)c1,-4%,x,-17%,x,x,x
CCCCc1c(O)nc(SC2CC(=O)N(c3ccc(C(=O)OCC)cc3)C2=O)[nH]c1=O (configuration not stated),x,-2%,21µM*,-3%,x,-1%
COc1ccc(NC2CCCN(C(=O)CN3CCOC3=O)C2)cc1OC (configuration not stated),x,-3%,1%,-7%,x,-2%
COC1=C(c2ccccc2)C(=O)c2ccccc2C1=O,-19%,-1%,-15%,13%,-2%,-8%
CCCOc1cccc(-c2nnc(NC(=O)c3ccco3)s2)c1,x,-6%,27µM*,20%,x,u
COc1ccc(OC)c(NC(=O)c2ccc3c(c2)c(C)c(C)n3Cc2ccc(F)cc2)c1,x,x,-9%,x,x,x
Cn1ncc2c(NCc3ccc(F)cc3)ncnc21,x,x,2%,x,x,x
Cc1cccc(CCNC(=O)c2sc3nc4n(c(=O)c3c2C)CCCC4)c1,x,x,13µM*,x,x,x
CCCCNc1nc(C)nc2c1nc(-c1ccccc1)n2CCCN1CCCCC1C (configuration not stated),-10%,x,x,x,-3%,x
Cc1cc(O)c(-c2n[nH]c3c2C(c2cccc(O)c2)N(Cc2cccnc2)C3=O)cc1Cl (configuration not stated),20µM*,-4%,8%,2%,-5%,3%
CCN(CC)c1ccc(Nc2nc(-c3cccnc3)cs2)cc1,x,2.8µM*,11µM*,3.2µM*,x,11%
CCc1cccc(NC(=O)C2CCC(CNS(=O)(=O)c3ccc(Br)s3)CC2)c1 (configuration not stated),17%,x,0%,x,x,x
CCc1ccccc1NC(=O)CN1C(=O)COc2ccc(S(=O)(=O)N3CCCCCC3)cc21,x,x,-1%,x,x,x
Cc1cccc(-n2c(=O)c3c(c4cc(C)ccc4n3C)n(CC(=O)Nc3ccc(C)cc3C)c2=O)c1,x,x,1%,x,x,x
COC(=O)c1c(-c2cccnc2)csc1NC(=O)c1cc(C)on1,11µM*,2µM*,6µM*,1.8µM*,-6%,u
CCc1cccc(NC(=O)c2ccc3c(=O)n4c(nc3c2)CCCCC4)c1,x,u,13µM*,23%,x,-8%
Nc1nc(N)c(CCCCc2ccccc2)c(N)n1,-12%[9.22 µM],x,x,x,-6%[7.66 µM],x
CCOc1ccccc1CNC(=O)c1cn(-c2ccc(OC)cc2)c(=O)c2ccccc12,x,x,9.5µM*,x,x,x
CCOc1ccccc1Nc1ccc(N)cc1S(=O)(=O)O,-13%[9.22 µM],x,x,x,-7%[7.66 µM],x
COc1ccc(/C=C2\N=C(c3ccccc3Cl)NC2=O)cc1,x,-30%,1.7µM*,-16%,x,4%
O=c1cc(-c2cccc(O)c2O)oc2ccccc12,x,x,x,x,0%,x
O=C(CN1C(=O)NC2(CCCCC2)C1=O)Nc1ccc2c(c1)OCCCO2,x,3.2µM*,12µM*,3.2µM*,x,u
Brc1cccc(-c2n[nH]c(-c3ccccc3)n2)c1,10µM*,6.3µM*,3µM*,3.5µM*,-3%,2.3µM*
COc1ccc(C(=O)/C=C/Nc2cc(C)on2)cc1,25%,2.2µM*,6µM*,2.5µM*,-3%,6.5µM*
